From ChEMBL document CHEMBL1157539, “Thousands of chemical starting points for antimalarial lead identification” (Nature, 2010)

Legend:
Assay type in all cases: functional
Plasmodium falciparum [1] = assay: GSK_TCMDC: Inhibition of Plasmodium falciparum 3D7 in whole red blood cells, using parasite LDH activity as an index of growth. Test compounds present at 2uM
Plasmodium falciparum [2] = assay: GSK_TCMDC: Inhibition of Plasmodium falciparum Dd2 in whole red blood cells, using parasite LDH activity as an index of growth. Test compounds present at 2uM
HepG2 = assay: GSK_TCMDC: Percent inhibition of human HepG2 cell line. Test compounds present at 10uM.

Compound | Inhibition (Plasmodium falciparum [1]) [%] | Inhibition (Plasmodium falciparum [2]) [%] | Inhibition (HepG2) [%]
CC[C@H]1CN2CC[C@H]1C[C@H]2[C@H](O)c1cc(N2CCCC(CO)C2)nc2ccc(OC)cc12 (some centres undefined) | 100 | 99 | 11
Br.CC[C@H]1CN2CC[C@H]1C[C@H]2[C@H](O)c1ccnc2ccc(OC)cc12 | 100 | 62 | 0
COCC(=O)N(Cc1ccccc1-c1ccc(CNCCc2ccccc2)cc1)C1CCN(Cc2ccccc2)CC1.O=C(O)C(F)(F)F | 94 | 86 | 39
